Source: PubChem (National Center for Advancing Translational Sciences (NCATS))
HepG2 tox = kills HepG2 cells in TGF-b inhibitor counter-screen | HepG2 CAGA-GFP viability, ATP luminescence, 18 h | actives 0.76% (n = 410,000) | AID 588856 | Potency, µM (titrated, usually from 46.1 µM), inactives show at the highest dose activity change, negative = cytotoxicity, most hits filed as cytotoxic; also: potency is read from the fitted curve at half-maximal effect
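CellTiter-Glo luminescence gave cytotoxicity after 18 hours at 37 degrees C. The cells were HepG2 CAGA-GFP in 1% FBS DMEM, stimulated with 500 pg/mL TGF-beta after compound addition. %Activity was normalised to no-cell wells (complete cell-killing) and DMSO (no toxicity), and curves were fitted and classified.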
IL-1B inflam inh = inhibitors of inflammasome signaling (IL-1 beta secretion); THP-1 LPS/ATP IL-1B secretion, AlphaLISA, 16 h; hits give low values; activity change, % at 57.5 µM; actives 4.7% (n = 360,000); AID 743279; in the data active = activity change below about -50%; inconclusive = mostly about -30% to -49%; also: % is scaled to controls: 0 for no effect and ±100 for the full control effect
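THP-1 cells pretreated 1 hr with compounds (up to 57.5 uM final), then stimulated with LPS (250 ng/mL final) plus ATP (1.25 mM final); secreted IL-1B measured by AlphaLISA after 16 hr, decreased signal indicating inhibition.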
TGFb inhibitor = inhibitors of TGF-b signaling. Potency, µM (doses to about 46.1 µM), for the others: at the highest dose activity, negative = inhibition, most hits filed as inhibitors. AID 588855. actives 1.2% (n = 410,000). HepG2 CAGA-GFP TGF-b/SMAD3 reporter, GFP fluorescence, 18 h; TGF-beta stimulated, 500 pg/mL final; also: potency is read from the fitted curve at half-maximal effect; % is scaled to controls: 0 for no effect and ±100 for the full control effect; nearly all actives have a fitted effect of over 65% in size
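HEPG2 CAGA-GFP cells (1000/well, DMEM with 1% FBS) were pre-incubated 2 h at 37 degrees C, given compound by pin tool, then stimulated with TGF-beta at 500 pg/mL final for 18 h before per-cell GFP fluorescence imaging.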
ATXN2 expr inh = reduces ATXN2 reporter expression in HEK-293 cells; HEK-293 ATXN2-luciferase reporter, luminescence, 24 h; actives 0.72% (n = 360,000); Potency, µM (doses to about 57 µM), without a hit: at the top dose activity change, negative = inhibition, actives largely listed as inhibitors; AID 1745845; also: potency is read from the fitted curve at half-maximal effect; % is scaled to controls: 0 for no effect and ±100 for the full control effect; nearly all actives have a fitted effect of over 55% in size
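ATXN2-luciferase reporter cells (luciferase flanked by upstream and downstream ATXN2 gene portions) were treated 24 h at 37 °C with compounds at up to 57 uM. SteadyGlo luminescence gave expression; GF-AFC fluorescence gave viability.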
S2 tox = viability counter-screen for ATXN expression inhibitors; Potency, µM (doses to about 56.7 µM), hits mostly cytotoxic; actives 0.49% (n = 400,000); S2 cells (HEK-293 line with an ATXN2-luciferase reporter) viability, CellTiter-Fluor protease fluorescence, 24 h; also: potency is read from the fitted curve at half-maximal effect; nearly all actives have a fitted effect of over 40% in size
* hit, by the source's call; i = inactive; ? = inconclusive; . = no result shown; [ ] = remark or other dose. Only some compounds are listed: those with a hit (about 5.7% of all), similar ones and a draw of the others. Unless noted, calls follow the shape of the dose curve; as a rule, active = well fitted curve in the direction sought with a large enough effect; inconclusive = small, poorly fitted or top-dose-only effect, or another doubt; inactive = no such curve, though single readings can be large; an effect the other way counts as inactive or inconclusive.

SMILES	HepG2 tox	IL-1B inflam inh	TGFb inhibitor	ATXN2 expr inh	S2 tox
CC(C)N=C1NN=C(c2ccc(Cl)c(Cl)c2)CS1	-21.4%	-73.8*	?	56.0%	i
C[C@H]1C[C@H]2[C@@H]3CCC4=CC(=O)C=C[C@]4(C)[C@@]3(F)[C@@H](O)C[C@]2(C)[C@@]1(O)C(=O)CCl	.	.	.	.	i
Cc1cc(S(=O)(=O)Nc2ccc(-c3ccc(N4CCCCCC4)nn3)cc2)c(C)cc1Cl	-23.6%	.	-19.6%	6.7%	?
COc1ccccc1Nc1nn2c(=O)c3ccc(C(=O)NCCc4ccccc4)cc3nc2s1	3.16µM*	.	2.24µM*	.	.
O=C(/C=C\c1ccc(-c2ccccc2)o1)c1ccccc1	-28.1%	-91.5*	-24.4%	67.6%	i
Cc1ccc(S(=O)(=O)c2nnn3c2nc(NC2CCCCC2)c2sccc23)cc1	-18.2%	.	57.0%	.	.
Clc1ccc(-n2nnnc2-c2cnc(-c3ccncc3)nc2-c2cccs2)cc1	-29.9%	-28.1	-16.9%	-10.5%	i
CC(=O)N1CCN(C(=O)c2cc3ccccc3o2)CC1	-4.3%	-4.4	8.1%	4.4%	i
COc1cc(/C=C/c2cc[n+](C)cc2)ccc1OCC(=O)Nc1ccc(Cl)c(Cl)c1	-6.5%	-89.0*	?	-11.9%	i
COc1ccc(/C=N/Nc2cc(C)nc(NS(=O)(=O)c3ccc(C)cc3)n2)cc1	-46.4%	-15.0	12.6µM*	-3.6%	i
Cn1cc([N+](=O)[O-])c(C(=O)Nc2nccs2)n1	-94.9%	-98.0*	?	.	?
Cc1c(Cl)cccc1NS(=O)(=O)c1ccc(-c2cnc(C3CC3)o2)cc1	-109.0%	.	2.82µM*	0.0%	?
O=S(=O)(NCCN1CCOCC1)c1ccc(Cl)c(Cl)c1	-3.6%	-7.3	-5.7%	.	i
COc1ccc(/C=N/Nc2nc(N3CCCC3)nc(N3CCCC3)n2)c(OC)c1OC	-3.2%	21.2	1.5%	2.0%	i
CCOc1ncnc2c1sc1nc(C)cc(C)c12	2.8%	-17.9	-2.9%	-23.5%	i
CCOC(=O)c1ccc(NC(=O)Nc2c[nH]c(=O)[nH]c2=O)cc1	3.16µM*	.	12.3%	4.5%	i
CC(C)N(C(=O)[C@H]1C[C@H](CC(=O)NCCCN(C)C)C(=O)N2CCc3c([nH]c4cc(-c5ccco5)ccc34)[C@]12C)C(C)C	20µM*	-18.2	?	?	31.6µM*
COc1ccc2c(c1)N(C)/C(=C/c1cccc[n+]1C)S2	-37.2%	0.0	-17.4%	?	?
COCCNC(=S)N1CCC(Cc2ccccc2)CC1	-3.2%	6.5	-17.9%	.	i
N#C/C(=C(/O)CCl)c1nc2c(s1)CCc1ccccc1-2	-67.3%	-95.1*	?	-49.1%	i
C/C(=N/NS(=O)(=O)c1ccc(C)cc1C)c1c[nH]c2ccccc12	-25.4%	-8.1	17.8µM*	-18.2%	i
CC(C)C[C@H](NC(=O)c1[nH]cnc1C(=O)N[C@@H](Cc1ccccc1)C(=O)OC(C)(C)C)C(=O)OCc1ccccc1	-6.4%	-6.1	?	-30.5%	?
COc1ccc(C(=O)N2CCN(c3cccc(Cl)c3)CC2)cc1	6.8%	-59.0*	1.5%	2.5%	?
Nc1nc(=S)ss1	-14.3%	-98.2*	4.5%	-8.1%	i
COc1cc2sc3cc(NCCCN4CCOCC4)ccc3c(=O)c2cc1OC	-16.4%	-75.5*	-12.9%	-20.5%	.
SMILES	HepG2 tox	IL-1B inflam inh	TGFb inhibitor	ATXN2 expr inh	S2 tox
N=c1n(Cc2ccccc2)c2ccccc2n1CC(O)COc1ccccc1 (stereo unspecified)	-93.8%	-87.8*	?	?	?
O=C(NCc1ccc(Cl)cc1)C1CCN(S(=O)(=O)c2ccc3c(c2)CCCN3C(=O)C2CCC2)CC1	-20.9%	.	0.0%	-12.7%	?
Cc1sc(NC(=O)Nc2ccccc2)c(C(N)=O)c1C	-2.7%	-76.0*	-5.8%	24.4%[11.3 µM]	i
COc1cc(/C=C/C(=O)Nc2cccc(S(=O)(=O)NC3=NCCCCC3)c2)ccc1OCC#N	5.5%	-56.1*	-6.9%	-25.2%	?
Cc1ccc(S(=O)(=O)Nc2ccc(-c3nc4ccc(C)cc4s3)cc2)cc1	10µM*	0.0	?	4.8%	i
CCOc1ccc(CCNC(=O)Cn2nnc(-c3ccc(C(F)(F)F)cc3)n2)cc1OCC	-6.2%	.	-11.8%	-6.7%	i
CCCCCc1ccc(OCCC[n+]2ccccc2)c(CCCCC)c1	-114.1%	-93.6*	?	?	?
Cc1ccccc1C(=O)N1CC/C(=N\OS(=O)(=O)O)c2ccc(Cl)cc21	.	.	.	-1.9%	i
Cc1ccc2c(c1)CN(C(=O)CC(c1ccccc1)c1ccco1)CC(C)O2 (stereo unspecified)	.	.	.	.	i
CC(C)N(C(=S)Nc1cccc(C(F)(F)F)c1)C(C)c1ccccn1 (stereo unspecified)	-20.5%	-91.4*	-24.2%	-20.7%	i
CCOc1ccc(-n2c(-c3ccc(OC)cc3)c[n+]3c2CCCCC3)cc1	-2.5%	-70.3*	?	.	i
CCC[C@@H](CN1CCC[C@H]1CN1C(N)=NC[C@H]1CC(C)C)N1C[C@@H]([C@H](C)CC)N(CCc2ccc(Cl)c(Cl)c2)C1=N	-45.2%	.	9.3%	-9.7%	i
CN(C)CCOC(=O)c1ccc2[nH]c3c(c2c1)CSCC3	1.6%	-73.7*	?	-2.8%	i
Cc1csc(NC(=O)c2cc3c(s2)-c2ccccc2OC3)n1	-43.0%	32.5	?	-4.3%	.
COC(=O)c1ccccc1NC(=O)COc1ccccc1C(=O)Nc1ccccc1	-26.6%	.	?	.	.
COc1cc(/C=C2/SC(=O)NC2=O)ccc1OC(=O)c1ccco1	-4.2%	-22.2	7.2%	-5.5%	?
COc1ccc(C)cc1NC(=O)Nc1ccccc1OCc1cc(=O)n2ccccc2n1	-13.9%	.	13.6%	.	.
COc1cccc(CN2CCN(Cc3cc4ccccc4[nH]3)CC2CCO)c1 (stereo unspecified)	17.3%	-10.8	22.4µM*	.	i
COc1ccc2c(c1)c1c(c(=O)n(Cc3ccccc3)c(=O)n1CC(=O)Nc1ccccc1OC)n2C	-2.6%	.	0.0%	12.3%	i
CCC1(c2ccccc2)C(=O)N(C(=O)OC(C)(C)C)N1C(=O)OC(C)(C)C (stereo unspecified)	-41.6%	?	-18.4%	-5.0%	?
CC(C)(C)N(Cc1ccccc1)C(=O)COC(=O)c1ccccc1SCC(=O)N1CCCC1	10.3%	-51.9*	1.4%	2.8%	i
NC(Cc1ccc(C(F)(F)F)cc1)c1csc(Nc2nccc(C(F)(F)F)n2)n1 (stereo unspecified)	-104.9%	-28.8	?	?	i
